In PubChem BioAssay (NCATS):
Inconclusive results are not listed. Calls of active or inactive are those of the source. The call rests on the fitted dose curve; in most records, active means well fitted curve in the direction sought with a large enough effect; inconclusive means small, poorly fitted or top-dose-only effect, or another doubt; inactive means no such curve, though single readings can be large; an effect the other way counts as inactive or inconclusive.

test: qHTS assay to identify small molecule inhibitors of chordoma cells - UCH-1 (AID 1259355); details: UCH-1 chordoma viability, CellTiter-Glo, 48 h, combination, with auranofin plus four topoisomerase inhibitors; series mostly up to 46.1 µM; activity, negative = inhibition: at the top concentration; further: nearly all actives have a fitted effect of over 55% in size
Procedure, shortened: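 800 cells/well, overnight attach; compounds pinned at 15 concs, then auranofin/camptothecin/doxorubicin/rubitecan/topotecan combo added; 48hr 37 C, 5% CO2; CellTiter-Glo, 30min RT, luminescence.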
On the % scale 0 is the no-effect control and ±100 the full control effect; potency means the concentration at half of the fitted maximal effect.

SMILES | activity, negative = inhibition | Potency
COc1nc(N)nc2c1ncn2[C@@H]1O[C@H](CO)[C@@H](O)[C@@H]1O | -4.66% (inactive) | –
CCCCCCNC(=O)n1cc(F)c(=O)[nH]c1=O | 5.83% (inactive) | –
COc1ccc(-c2ccc3cc(C(=O)O)ccc3c2)cc1C12CC3CC(CC(C3)C1)C2 | -13.4% (inactive) | –
CCOC(=O)c1ccc(C#Cc2ccc3c(c2)C(C)(C)CCS3)nc1 | -25.5% (inactive) | –
CC(C)OC(=O)C(C(=O)OC(C)C)=C1SC=CS1 | 10.2% (inactive) | –
CNC1CCCN(c2c(F)cc3c(=O)c(C(=O)O)cn(C4CC4)c3c2OC)C1 (configuration not stated) | 1.3% (inactive) | –
CO[C@@]12[C@H](COC(N)=O)C3=C(C(=O)C(C)=C(N)C3=O)N1C[C@@H]1N[C@@H]12 | – | 17.8 µM (active)
CO[C@@H]1[C@@H](OC(N)=O)[C@@H](O)[C@H](Oc2ccc3c(O)c(NC(=O)c4ccc(O)c(CC=C(C)C)c4)c(=O)oc3c2C)OC1(C)C | -22.9% [at 20.6 µM] (inactive) | –
Cc1ncc([N+](=O)[O-])n1CCO | -9.02% (inactive) | –
CC(C)Cn1cnc2c(N)nc3ccccc3c21 | -18.7% (inactive) | –
CC(C)(Sc1cc(C(C)(C)C)c(O)c(C(C)(C)C)c1)Sc1cc(C(C)(C)C)c(O)c(C(C)(C)C)c1 | -0.981% [at 20.6 µM] (inactive) | –
NS(=O)(=O)c1cc2c(cc1Cl)NC(C(Cl)Cl)NS2(=O)=O (configuration not stated) | -12.5% [at 20.6 µM] (inactive) | –
Cc1nnc(NS(=O)(=O)c2ccc(N)cc2)s1 | -29.3% (inactive) | –
COC(c1ccccc1)(c1ccccc1)[C@H](Oc1nc(C)cc(C)n1)C(=O)O | 2.81% (inactive) | –

test: qHTS assay to identify small molecule inhibitors of chordoma cells - UCH-2 (AID 1259356); details: UCH-2 chordoma viability, CellTiter-Glo ATP luminescence, 48 h; series mostly up to 46.1 µM; activity change, negative = inhibition: at the top concentration

SMILES | activity change, negative = inhibition | Potency
CNCC[C@H](Oc1cccc2ccccc12)c1cccs1 | 5.93% (inactive) | –
N=C(N)c1ccc(OCCCCCOc2ccc(C(=N)N)cc2)cc1 | -0.964% (inactive) | –
CCc1cc(C(N)=S)ccn1 | 4.42% (inactive) | –
C[C@@H]1CN(c2c(F)c(N)c3c(=O)c(C(=O)O)cn(C4CC4)c3c2F)C[C@H](C)N1 | -2.11% (inactive) | –
S=P(N1CC1)(N1CC1)N1CC1 | 11.2% (inactive) | –
COc1nc(N)nc2c1ncn2[C@@H]1O[C@H](CO)[C@@H](O)[C@@H]1O | -1.41% (inactive) | –
CCCCCCNC(=O)n1cc(F)c(=O)[nH]c1=O | -0.612% (inactive) | –
CC[C@H](C)C(=O)O[C@H]1C[C@@H](C)C=C2C=C[C@H](C)[C@H](CC[C@@H]3C[C@@H](O)CC(=O)O3)[C@H]21 | -3.2% (inactive) | –
COc1ccc(-c2ccc3cc(C(=O)O)ccc3c2)cc1C12CC3CC(CC(C3)C1)C2 | -1.83% (inactive) | –
CCOC(=O)c1ccc(C#Cc2ccc3c(c2)C(C)(C)CCS3)nc1 | 7.79% (inactive) | –
CC(C)OC(=O)C(C(=O)OC(C)C)=C1SC=CS1 | 1.49% (inactive) | –
CNC1CCCN(c2c(F)cc3c(=O)c(C(=O)O)cn(C4CC4)c3c2OC)C1 (configuration not stated) | -1.2% (inactive) | –
CN(C)CCc1c[nH]c2ccc(C[C@H]3COC(=O)N3)cc12 | 1.94% (inactive) | –
COc1ncnc(NS(=O)(=O)c2ccc(N)cc2)c1OC | 5.82% (inactive) | –
CO[C@@]12[C@H](COC(N)=O)C3=C(C(=O)C(C)=C(N)C3=O)N1C[C@@H]1N[C@@H]12 | 6.23% (inactive) | –
CO[C@@H]1[C@@H](OC(N)=O)[C@@H](O)[C@H](Oc2ccc3c(O)c(NC(=O)c4ccc(O)c(CC=C(C)C)c4)c(=O)oc3c2C)OC1(C)C | -0.174% [at 20.6 µM] (inactive) | –
Cc1ncc([N+](=O)[O-])n1CCO | 7.73% (inactive) | –
CC(C)Cn1cnc2c(N)nc3ccccc3c21 | 7.82% (inactive) | –
Cc1onc(-c2ccccc2Cl)c1C(=O)N[C@@H]1C(=O)N2[C@@H]1SC(C)(C)[C@@H]2C(=O)O | 0% [at 20.6 µM] (inactive) | –
CC1=CC(=O)c2ccccc2C1=O | 22.2% (inactive) | –
CC(C)(Sc1cc(C(C)(C)C)c(O)c(C(C)(C)C)c1)Sc1cc(C(C)(C)C)c(O)c(C(C)(C)C)c1 | 10.2% [at 20.6 µM] (inactive) | –
NS(=O)(=O)c1cc2c(cc1Cl)NC(C(Cl)Cl)NS2(=O)=O (configuration not stated) | -1.04% [at 20.6 µM] (inactive) | –
C[C@]12C=CC(=O)C=C1CC[C@@H]1[C@@H]2C(=O)C[C@@]2(C)[C@H]1CC[C@]2(O)C(=O)CO | 3.81% (inactive) | –
COc1cc(NCc2ccc3nc(N)nc(N)c3c2C)cc(OC)c1OC | 2.5% (inactive) | –
Cc1nnc(NS(=O)(=O)c2ccc(N)cc2)s1 | 5.73% (inactive) | –
C[C@@H](NCCCc1cccc(C(F)(F)F)c1)c1cccc2ccccc12 | – | 25.9 µM (active)
COC(c1ccccc1)(c1ccccc1)[C@H](Oc1nc(C)cc(C)n1)C(=O)O | 6.54% (inactive) | –
COc1cc(NS(=O)(=O)c2ccc(N)cc2)nc(OC)n1 | 2.6% [at 20.6 µM] (inactive) | –
